Hits are enriched below; roughly 7.9% of the tested compounds scored in any of these assays.
KB-V1 MDR tox: kills drug-selected multidrug resistant KB-V1 cells; KB-V1 MDR cells viability, CellTiter-Glo, 72 h; Potency, µM (doses to about 46.1 µM), hits mostly cytotoxic; 400,000 compounds, 3.4% hits; note: % is set by controls: 0 for no effect and ±100 for the full control effect; nearly all actives have a fitted effect of over 60% in size
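Potencies derive from concentration-effect curves fitted to normalized luminescence (CellTiter-Glo) of KB-V1 cells treated for 72 h at 37 degrees C in phenol-red-free DMEM containing 10% FBS.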
SW480 rereplic: inducers of DNA re-replication in SW480 colon cancer cells. AID 624297. 340,000 compounds, 1.8% hits. SW480 DNA re-replication, Hoechst DNA content imaging, 48 h. Potency, µM (top dose mostly 46.1 µM), for the others: at the highest dose re-replication activation, usual class: activators; note: % of control where 0% means no effect; nearly all actives have a fitted effect of over 55% in size
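Image-based DNA-content assay: after two days of treatment, nuclei were labelled with the DNA dye Hoechst and imaged, and hits were compounds raising the count of nuclei showing high fluorescence intensity.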
HT1080NT lethal: kills 2HG-producing HT-1080-NT fibrosarcoma cells. HT-1080-NT fibrosarcoma viability, CellTiter-Glo ATP luminescence, 48 h. Potency, µM (top dose mostly 46.1 µM), inactives show at the top dose activity, negative = less viability, most hits filed as cytotoxic. 360,000 compounds, 1.6% hits;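 note: NT is the 2HG producing partner of a matched IDH1 knockdown line; 0% = DMSO-treated cells and -100% = media-only wells without cells; nearly all actives have a fitted effect of over 55% in size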
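Viability of the 2HG-overproducing fibrosarcoma line after 48 hours of compound exposure at 37 degrees C was determined by luminescence with CellTiter-Glo, and concentration-effect curves were then fitted and categorized.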
MCF10A rereplic: inducers of DNA re-replication in MCF 10A breast cells; MCF 10A DNA re-replication, Hoechst nuclear intensity, 48 h; Potency, µM (top dose mostly 46.1 µM), for the others: top-dose activity, positive = re-replication, most hits filed as activators; 350,000 compounds, 2.9% hits; AID 624296; note: % of control where 0% means no effect; nearly all actives have a fitted effect of over 50% in size
HT1080 IDH1KD tx: toxicity to HT-1080 IDH1 knockdown cells (counter line); Potency, µM (series often up to 46.1 µM), for inactives: at the top dose activity, negative = toxicity, hits mostly cytotoxic; 360,000 compounds, 2% hits; HT-1080 IDH1 knockdown viability, ATP luminescence, 48 h;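 note: 0% = DMSO wells and -100% = cell-free medium wells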
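Assay cells: HT-1080 with IDH1 knockdown, 750 per well, RPMI/5% FBS. Exposure: 48 h at 37 °C following 2 h pre-incubation. Read: CellTiter-Glo luminescence; fitted concentration-response, curve class assigned.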
KB-3-1 tox: KB-3-1 parental cell cytotoxicity | KB-3-1 viability, CellTiter-Glo ATP luminescence, 72 h | 400,000 compounds, 1.4% hits | Potency, µM (series often up to 46.1 µM), most hits filed as cytotoxic | AID 1347075; note: % is set by controls: 0 for no effect and ±100 for the full control effect; nearly all actives have a fitted effect of over 60% in size
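Multi-concentration cytotoxicity screen in KB-3-1 cells grown in DMEM lacking phenol red with 10% FBS. After 72 h at 37 °C with compound, ATP-dependent luminescence was recorded.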
* hit, by the source's call; i = inactive; ? = inconclusive; nt = no result given. Calls come from the whole dose curve; as a rule, active = well fitted curve in the direction sought with a large enough effect; inconclusive = small, poorly fitted or top-dose-only effect, or another doubt; inactive = no such curve, though single readings can be large; an effect the other way counts as inactive or inconclusive. Potency is the fitted concentration of half-maximal effect.

SMILES | KB-V1 MDR tox | SW480 rereplic | HT1080NT lethal | MCF10A rereplic | HT1080 IDH1KD tx | KB-3-1 tox
CCn1c(N2CCN(S(=O)(=O)c3ccccc3C(F)(F)F)CC2)nc2ccccc21 | 18µM* | 11% | ? | ? | -26% | i
CC(=O)c1c(O)c(C)c(O)c2c1OC1=CC(=O)C(C(C)=O)C(=O)[C@@]12C (stereo not given in full) | i | 3% | -2% | 3.7µM* | -6% | ?
CCC(C)NC(=O)c1nc2c(nnn2Cc2ccccc2Cl)c(=O)[nH]1 (stereo not given) | i | -5% | -13% | 1% | 1% | i
C[C@H](c1ccccc1)N1C[C@H](COCc2ccccc2)Oc2cc(N3CC[C@H](N(C)C)C3)ccc2S1(=O)=O | ? | nt | 23µM* | nt | 15µM* | ?
Nc1c(Cl)ncnc1N/N=C/c1ccnc2ccccc12 | ? | 17% | 7% | 14% | 13% | i
CCOc1ccc(-n2c(C)nnc2SCC(=O)N(CC)CC)cc1 | 16µM* | -8% | 11% | 14% | 9% | i
O=C1NCC(=O)N2C(c3ccccc3)c3[nH]c4ccccc4c3C[C@@H]12 (stereo not given in full) | i | -32% | -7% | 1% | -4% | i
COCc1[nH]nc2c1C(c1ccc(F)cc1F)C(C#N)=C(N)O2 (stereo not given) | i | -1% | -2% | 1% | 1% | i
CC1CCCCN1CCCNC(=O)Cn1ncc2c3ccccc3n(Cc3ccccc3)c2c1=O (stereo not given) | ? | nt | nt | nt | nt | i
CCOC(=O)c1cnc2ccc(OCC)cc2c1NCc1ccccc1OC | 7.3µM* | 27% | 21µM* | ? | ? | ?
C[C@@H]1CN([C@@H](C)CO)C(=O)c2cc(NS(C)(=O)=O)ccc2O[C@H]1CN(C)Cc1ccc(Oc2ccccc2)cc1 | i | -1% | -27% | 7% | -30% | i
O=C(NCCc1ccccc1)c1ccc(-c2ccc(F)c(F)c2)c2ccoc12 | ? | nt | -8% | nt | 9% | i
Cc1cc(Cl)ccc1C(O)c1ncc(-c2ccc(Cl)cc2)[nH]1 (stereo not given) | i | nt | ? | nt | ? | i
Cc1nc2nc[nH]n2c(=O)c1NS(=O)(=O)c1ccc(Br)cc1 | ? | nt | nt | nt | nt | i
CN1CCN(C2Cc3ccccc3Sc3ccc(Cl)cc32)CC1 (stereo not given) | ? | nt | -8% | ? | 4% | i
COc1ccc(NC(=O)CCN2CCN(S(=O)(=O)c3ccc(F)cc3)CC2)cc1 | i | -10% | 1% | 2% | 14% | i
O=C(Cc1cccs1)Nc1nc(-c2ccc(F)c(F)c2)cs1 | ? | 2% | -7% | 8% | -6% | ?
Fc1ccc(C[n+]2csc3ccccc32)cc1 | i | 8% | 7% | ? | 2% | i
COc1ccc(/C=C(\C#N)c2nc3ccccc3n2C)c(OC)c1 | i | nt | nt | nt | nt | i
N#CC1=C(SCC(=O)NC23CC4CC(CC(C4)C2)C3)NC(=O)C(C#N)C12CCCCC2 (stereo not given) | 12µM* | 13% | ? | 16µM* | ? | ?
Cc1ccc2c(Sc3ccc(Cl)cc3)c(C(=O)N3CCCCC3)[nH]c2c1 | i | nt | nt | nt | nt | ?
CCOc1ccc(/C=N/NC(=O)C(C)N(c2ccc(OC)cc2)S(C)(=O)=O)cc1 (stereo not given) | i | -4% | 2% | -7% | 18% | i
CCN(CC)c1ccc2cc(C#N)c(=O)oc2c1 | i | 1% | 20% | 9% | 20% | i
O=C(O)c1ccc(/C=N/Nc2ccc(F)cc2F)cc1 | i | -9% | 3.3µM* | 5% | 5.2µM* | i
COCCNC(=O)c1cccc(Nc2nc(-c3ccccc3)c3cc(Cl)ccc3n2)c1 | ? | ? | -23% | 2.6µM* | ? | 15µM*
SMILES | KB-V1 MDR tox | SW480 rereplic | HT1080NT lethal | MCF10A rereplic | HT1080 IDH1KD tx | KB-3-1 tox
Cc1ccc(C)c(S(=O)(=O)N2CCN(C(=O)C3CCN(c4ncnc5sc(C)c(C)c45)CC3)CC2)c1 | ? | 21µM* | 5% | 21µM* | -10% | 23µM*
O=C(NC1CC1)c1cccc(NC(=O)c2cnn(-c3ccccc3)n2)c1 | 15µM* | -7% | 3% | 3% | 7% | i
O=C1C2=C(Nc3ccccc3SC2c2ccc(C(F)(F)F)cc2)c2ccccc21 (stereo not given) | 16µM* | nt | nt | nt | nt | ?
Cc1cc(C(=O)Nc2sc3c(c2C#N)CCC(C)C3)no1 (stereo not given) | 12µM* | ? | ? | 9.2µM* | ? | ?
CN(C)CC(CCC(CN(C)C)C(=O)c1ccccc1)C(=O)c1ccccc1 (stereo not given) | 8.2µM* | ? | 3.3µM* | ? | 5.8µM* | 16µM*
Cc1cc([N+](=O)[O-])c2[nH]c(C(=O)N/N=C/c3ccccc3C(=O)O)c(-c3ccccc3)c2c1 | 4.1µM* | ? | 13% | ? | 11% | i
CCOc1ccccc1NC(=O)CCSc1nc2n[nH]c(C)c2c(=N)n1-c1ccccc1Cl | ? | ? | ? | 13µM* | ? | i
COc1ccc(OC)c(N/C=C/C(=C(C#N)C#N)N(C)C)c1 | i | 0% | -27% | 10% | -19% | 16µM*
CCOc1ccc(NS(=O)(=O)c2ccc(NS(=O)(=O)c3ccc(SC)cc3)cc2)cc1 | 23µM* | 0% | -30% | ? | -26% | i
O=C(CSc1nc2ccccc2nc1Cc1ccc(Cl)cc1)N1CCc2ccccc21 | ? | nt | nt | nt | nt | i
CCCNC(=O)c1c(N)n(-c2cc(OC)cc(OC)c2)c2nc3ccccc3nc12 | i | 9.2µM* | -19% | 16µM* | -25% | i
CC(NS(=O)(=O)c1ccc2c(c1)CCN2C(=O)CCCC(=O)O)c1ccccc1 (stereo not given) | i | nt | nt | nt | nt | i
C=C(C)COc1ccc(-c2n[nH]c(C)c2-c2ccc(OC)cc2)c(O)c1 | ? | ? | 21µM* | 21µM* | 18µM* | ?
Nc1nonc1-n1nnc(C(=O)N/N=C/c2cccnc2)c1CSC1=NCCS1 | i | 6% | ? | 18µM* | ? | i
C=C1Nc2ccccc2C(=O)N1c1ccc(C(=O)N2CCN(C(=O)c3ccco3)CC2)cc1 | i | nt | nt | nt | nt | ?
CO[C@H]1CN(C)C(=O)c2ccc(NC(=O)c3ccc4c(c3)OCO4)cc2OC[C@H](C)N(CC2CC2)C[C@@H]1C | i | nt | 6% | nt | 9% | i
CSCC[C@H](NC(=O)c1cc2c([nH]c3ccccc32)c(-c2ccccc2)n1)C(=O)O | i | 23µM* | -4% | 0% | -19% | i
Cc1ccccc1-c1csc(C(C)(O)c2cccnc2)n1 (stereo not given) | i | nt | 1% | nt | 2% | i
O=C(N/N=C/c1ccc(O)cc1)c1[nH]c2ccc(Br)cc2c1-c1ccccc1 | i | 7.3µM* | 4.6µM* | ? | 4.1µM* | 7.3µM*
CNC(=O)c1[nH]cnc1C(=O)N[C@@H](Cc1ccccc1)C(=O)OC(C)(C)C | i | -3% | 9% | -4% | 13% | i
Cc1cccc(NC(=O)C2CCCN(S(=O)(=O)c3c(C)[nH]c(=O)[nH]c3=O)C2)c1C (stereo not given) | i | nt | nt | nt | nt | i
CC(C)(C)OC(=O)N1CCc2onc(-c3ccc(-n4cc(C5=CCCCC5)nn4)cc3)c2C1=O | ? | nt | 19% | nt | 18% | i

Screening results from PubChem BioAssay.
